Hits are enriched below; roughly 3% of the tested compounds scored in any of these assays.
SENP8 block-1: human SENP8 protease inhibitors, primary screen, biochemical, fluorescence, Nedd8 protein substrate, uHTS; 0.64% of 360,000 active; inhibition, % at 20 µM; recombinant SENP8; Sentrin-specific protease 8 (Homo sapiens), Q96LD8; in the data active means inhibition mostly above about 40%, no sharp cut-off; inactive means mostly below about 27%
SENP7 inh: SENP7 protease inhibitors, primary screen, biochemical, luminescence, uHTS; Sentrin-specific protease 7 (Homo sapiens), Q9BQF6; recombinant SENP7, Z-RLRGG-aminoluciferin luminescence, 40 min; inhibition, % at 5 µM; 1.5% of 330,000 active; AID 434973, 2010;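 active means inhibition above about 50% at the single test dose, limit read from the data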
Target sequence (Q9BQF6 706-1050 limits assumed): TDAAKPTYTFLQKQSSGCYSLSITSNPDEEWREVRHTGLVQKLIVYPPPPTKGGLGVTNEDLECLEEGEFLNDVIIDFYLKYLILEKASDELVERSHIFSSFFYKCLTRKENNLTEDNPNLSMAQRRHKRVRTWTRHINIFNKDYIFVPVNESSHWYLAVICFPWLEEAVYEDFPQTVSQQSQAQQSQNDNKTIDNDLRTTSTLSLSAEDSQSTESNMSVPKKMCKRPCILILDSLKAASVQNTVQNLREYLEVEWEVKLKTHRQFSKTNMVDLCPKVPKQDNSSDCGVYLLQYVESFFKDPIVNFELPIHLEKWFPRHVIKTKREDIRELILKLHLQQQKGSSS
PPC-1+TRAIL kill: compounds killing PPC-1 cancer cells with TRAIL present, primary screen, TRAIL potentiator project, ATPLite luminescence, uHTS | PPC-1 cells + TRAIL, ATPLite viability luminescence | cell killing (% activity), % at 4 µM or 5 µM | 0.41% of 220,000 active | AID 1443, 2008;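 active means cell killing above 50% in the first pass at 4 µM, then a duplicate retest at 5 µM averaging 50% or more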
SENP8 block-2: SENP8 protease inhibitors, primary screen, biochemical, luminescence | Sentrin-specific protease 8 (Homo sapiens), Q96LD8 | purified SENP8, Z-RLRGG-aminoluciferin cleavage | inhibition, % at 10 µM | 1.2% of 330,000 active | AID 2540, 2010; in the data active means inhibition above about 50%
C8 TRAIL sens: viability loss with TRAIL in NB7+C8 cells, primary screen, TRAIL sensitizer project, cell-based, ATPlite luminescence. inhibition (viability loss, TRAIL sensitization), % at 10 µM. 1% of 360,000 active;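 active means compounds causing at least 50% loss of cell viability in the single-dose screen, relative to plate controls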
SENP6 block: SENP6 protease inhibitors, primary screen, biochemical, luminescence, uHTS; Sentrin-specific protease 6 (Homo sapiens), Q9GZR1; Recombinant SENP6 catalytic domain, aminoluciferin luminescence; inhibition, % at 10 µM; 1.8% of 330,000 active;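 active means inhibition above about 50% at the single tested dose, limit read from the data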
SENP8 confirm: SENP8 protease inhibitors, retest, confirmation, biochemical, luminescence, single concentration | shares compounds with SENP7 inh | Recombinant SENP8, Z-RLRGG-aminoluciferin luminescence, 60 min | inhibition, % at 12.5 µM | 40% of 6,200 active | AID 488912, 2010;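 active means mean inhibition across replicates above about 50%, limit read from the data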
SENP6 confirm: SENP6 protease inhibitors, confirmation, biochemical, luminescence, single concentration. shares compounds with SENP7 inh. recombinant SENP6, Z-RLRGG-aminoluciferin luminescence. inhibition, % at 12.5 µM. 58% of 6,200 active. AID 488915, 2010
SENP7 confirm: SENP7 protease inhibitors, retest, confirmation, biochemical, luminescence, single concentration | 69% of 6,200 active | shares compounds with SENP7 inh | inhibition, % at 12.5 µM | AID 488917, 2010 | recombinant SENP7, Z-RLRGG-aminoluciferin luminescence, 40 min
Casp3 select: caspase-3 protease inhibitors, confirmation, selectivity assay for SENP inhibitor project, biochemical, single concentration; shares compounds with SENP7 inh; purified caspase-3, Z-DEVD-aminoluciferin luminescence, 60 min; inhibition, % at 12.5 µM; 60% of 6,200 active;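 active means mean inhibition above about 50%, limit read from the data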
Target sequence (P42574 28-227 limits assumed): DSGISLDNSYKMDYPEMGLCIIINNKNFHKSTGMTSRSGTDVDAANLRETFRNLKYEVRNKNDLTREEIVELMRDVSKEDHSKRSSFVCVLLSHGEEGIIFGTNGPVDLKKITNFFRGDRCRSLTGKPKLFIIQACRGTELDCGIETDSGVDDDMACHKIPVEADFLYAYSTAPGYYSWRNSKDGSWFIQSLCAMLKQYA
Luc interf: luminescence interference (SENP counter-screen); AID 488919; Pre-incubated SENP8/Z-RLRGG-aminoluciferin, luciferase luminescence interference; 39% of 6,200 active; shares compounds with SENP7 inh; inhibition, % at 12.5 µM;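 active means mean inhibition above about 50% when retested at one dose, limit read from the data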
Hits are given with their value.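 How the source made its calls, unless noted: active means mean inhibition above about 50% in the one-dose retest (limit read from the data); inactive means the rest.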

O=C(N=Nc1c(O)[nH]c2ccccc12)c1cccs1 was read as SENP8 block-1 inactive, SENP7 inh 82, PPC-1+TRAIL kill inactive, SENP8 block-2 67, C8 TRAIL sens 62, SENP6 block 82, SENP8 confirm 52, SENP6 confirm 80, SENP7 confirm 93, Casp3 select 82 and Luc interf inactive.
O=C(Nc1cccc([N+](=O)[O-])c1)c1ccc2c(c1)OCCO2 was read as SENP8 block-1 inactive, SENP7 inh 75, PPC-1+TRAIL kill inactive, SENP8 block-2 63, C8 TRAIL sens inactive, SENP6 block 72, SENP8 confirm 68, SENP6 confirm 70, SENP7 confirm 93, Casp3 select 72 and Luc interf 80.
For N/C(=N\OC(=O)C(c1ccccc1)c1ccccc1)c1ccccn1 the results were SENP8 block-1 inactive, SENP7 inh inactive, PPC-1+TRAIL kill inactive, SENP8 block-2 inactive, C8 TRAIL sens inactive and SENP6 block inactive.
`CSc1nsc(/C=C/Nc2ccc(O)cc2C)c1C#N` gave SENP8 block-1 inactive, SENP7 inh inactive, PPC-1+TRAIL kill inactive, SENP8 block-2 inactive, C8 TRAIL sens inactive and SENP6 block inactive.
Screening Cc1ccccc1CN1CCN(C(=O)c2ccc(F)cc2)CC1 returned SENP8 block-1 inactive, SENP7 inh inactive, SENP8 block-2 inactive, C8 TRAIL sens inactive and SENP6 block inactive.
`O=C(c1cccs1)c1coc2ccc(O)cc12` gave SENP8 block-1 inactive, SENP7 inh inactive, PPC-1+TRAIL kill inactive, SENP8 block-2 inactive, C8 TRAIL sens inactive, SENP6 block 54, SENP8 confirm inactive, SENP6 confirm inactive, SENP7 confirm 77, Casp3 select inactive and Luc interf inactive.
Screening O=C(Nc1ccc(Cl)cc1Cl)C1=Cc2ccccc2OC1 returned SENP8 block-1 inactive, SENP7 inh 50.9, PPC-1+TRAIL kill inactive, SENP8 block-2 inactive, C8 TRAIL sens inactive, SENP6 block inactive, SENP8 confirm inactive, SENP6 confirm inactive, SENP7 confirm inactive, Casp3 select inactive and Luc interf inactive.
`Cc1nc(NC(=O)c2ccc(Br)o2)sc1C` gave SENP8 block-1 inactive, SENP7 inh 80.9, PPC-1+TRAIL kill inactive, SENP8 block-2 63.3, C8 TRAIL sens inactive, SENP6 block 85.8, SENP8 confirm 73.4, SENP6 confirm 78.1, SENP7 confirm 94.7, Casp3 select 89.3 and Luc interf inactive.
CC(C)(C)C1CCC(=NNS(=O)(=O)c2ccc(Br)cc2)CC1 (centres undefined) was read as SENP8 block-1 inactive, SENP7 inh inactive, PPC-1+TRAIL kill inactive, SENP8 block-2 inactive, C8 TRAIL sens inactive and SENP6 block inactive.
Screening COc1ccc(C(=O)Nc2ccc(Nc3ccccc3)cc2)cc1Br returned SENP8 block-1 inactive, SENP7 inh inactive, SENP8 block-2 inactive, C8 TRAIL sens inactive and SENP6 block inactive.
Screening Cc1cccc(CS(=O)(=O)c2ncc(Cl)c(C(=O)Nc3c(C)cccc3C)n2)c1 returned SENP8 block-1 inactive, SENP7 inh inactive, SENP8 block-2 inactive, C8 TRAIL sens inactive and SENP6 block inactive.
`O=C(O)c1ccc(-c2nnc(-c3cccc(Br)c3)o2)cc1` gave SENP8 block-1 inactive, SENP7 inh inactive, SENP8 block-2 inactive, C8 TRAIL sens inactive, SENP6 block 93, SENP8 confirm 89, SENP6 confirm 90, SENP7 confirm 93, Casp3 select 98 and Luc interf inactive.
For Fc1ccc(-c2csc(N3CCOCC3)n2)cc1 the results were SENP8 block-1 inactive, SENP7 inh inactive, PPC-1+TRAIL kill inactive, SENP8 block-2 inactive, C8 TRAIL sens inactive and SENP6 block inactive.
Screening Cc1ccc(NC(=O)c2scc3c2CCCC3)cc1 returned SENP8 block-1 inactive, SENP7 inh 85, PPC-1+TRAIL kill inactive, SENP8 block-2 inactive, C8 TRAIL sens inactive, SENP6 block 91, SENP8 confirm inactive, SENP6 confirm inactive, SENP7 confirm inactive, Casp3 select inactive and Luc interf inactive.
`CN(CC(=O)Nc1ccccc1Br)C(=O)C1CCN(C(=O)c2ccc(Cl)cc2)CC1` gave SENP8 block-1 inactive, SENP7 inh inactive, SENP8 block-2 inactive, C8 TRAIL sens inactive and SENP6 block inactive.
For O=C(Nc1cccc(Cl)c1)c1ccc2c(c1)OCCO2 the results were SENP8 block-1 inactive, SENP7 inh 95, SENP8 block-2 92, C8 TRAIL sens 59, SENP6 block 91, SENP8 confirm inactive, SENP6 confirm 93, SENP7 confirm 101, Casp3 select 89 and Luc interf 94.
For O=C(O)C(c1ccccc1)N1C(=O)/C(=C/c2cccs2)SC1=S (centres undefined) the results were SENP8 block-1 inactive, SENP7 inh inactive, PPC-1+TRAIL kill inactive, SENP8 block-2 inactive, C8 TRAIL sens inactive and SENP6 block inactive.
`CC(=O)c1cc2c(=O)c3cc(C)ccc3oc2nc1C` gave SENP8 block-1 inactive, SENP7 inh 64, PPC-1+TRAIL kill inactive, SENP8 block-2 64, C8 TRAIL sens inactive, SENP6 block 75, SENP8 confirm inactive, SENP6 confirm inactive, SENP7 confirm inactive, Casp3 select 56 and Luc interf inactive.
CCN(CC)S(=O)(=O)c1ccc2[nH]c(=O)cc(C(=O)Nc3ccccc3N3CCOCC3)c2c1 was read as SENP8 block-1 inactive, SENP7 inh inactive, SENP8 block-2 inactive, C8 TRAIL sens inactive and SENP6 block inactive.
